Assay [1] in a line: qHTS assay to identify small molecule agonists of the estrogen receptor alpha (ER-alpha) signaling pathway in the presence of an antagonist - cell viability counter screen (AID 1259386). Note: nearly all actives have a fitted effect of over 30% in size. Note: potency is the fitted concentration of half-maximal effect. The gist of the method: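 Compounds tested at 15 concentrations for 22 h at 37C alongside 10.0nM (final) ICI-182,780 antagonist, in VM7Luc4E2 cells grown in phenol red-free, charcoal-stripped medium. Viability read by CellTiter-Fluor fluorescence after 1 h reagent incubation.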
(In general: In qHTS, concentration-response curves come from the screen itself.)

For assay [2], the target named is Progesterone receptor (Homo sapiens) (UniProt P06401). Put plainly: qHTS assay to identify small molecule agonists of the progesterone receptor (PR) signaling pathway (AID 1346784; calls by dose curve; note: nearly all actives have a fitted effect of over 30% in size; note: potency is the fitted concentration of half-maximal effect). In outline: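 The screen uses PR-UAS-bla HEK 293T cells in charcoal-stripped serum (2%). Compounds are applied for 16 hr at 37C after a 6 hr pre-incubation, and reporter activity is detected with a FRET beta-lactamase substrate after 2 hr at room temperature.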
Progesterone receptor (Homo sapiens), sequence (P06401 whole entry, looked up): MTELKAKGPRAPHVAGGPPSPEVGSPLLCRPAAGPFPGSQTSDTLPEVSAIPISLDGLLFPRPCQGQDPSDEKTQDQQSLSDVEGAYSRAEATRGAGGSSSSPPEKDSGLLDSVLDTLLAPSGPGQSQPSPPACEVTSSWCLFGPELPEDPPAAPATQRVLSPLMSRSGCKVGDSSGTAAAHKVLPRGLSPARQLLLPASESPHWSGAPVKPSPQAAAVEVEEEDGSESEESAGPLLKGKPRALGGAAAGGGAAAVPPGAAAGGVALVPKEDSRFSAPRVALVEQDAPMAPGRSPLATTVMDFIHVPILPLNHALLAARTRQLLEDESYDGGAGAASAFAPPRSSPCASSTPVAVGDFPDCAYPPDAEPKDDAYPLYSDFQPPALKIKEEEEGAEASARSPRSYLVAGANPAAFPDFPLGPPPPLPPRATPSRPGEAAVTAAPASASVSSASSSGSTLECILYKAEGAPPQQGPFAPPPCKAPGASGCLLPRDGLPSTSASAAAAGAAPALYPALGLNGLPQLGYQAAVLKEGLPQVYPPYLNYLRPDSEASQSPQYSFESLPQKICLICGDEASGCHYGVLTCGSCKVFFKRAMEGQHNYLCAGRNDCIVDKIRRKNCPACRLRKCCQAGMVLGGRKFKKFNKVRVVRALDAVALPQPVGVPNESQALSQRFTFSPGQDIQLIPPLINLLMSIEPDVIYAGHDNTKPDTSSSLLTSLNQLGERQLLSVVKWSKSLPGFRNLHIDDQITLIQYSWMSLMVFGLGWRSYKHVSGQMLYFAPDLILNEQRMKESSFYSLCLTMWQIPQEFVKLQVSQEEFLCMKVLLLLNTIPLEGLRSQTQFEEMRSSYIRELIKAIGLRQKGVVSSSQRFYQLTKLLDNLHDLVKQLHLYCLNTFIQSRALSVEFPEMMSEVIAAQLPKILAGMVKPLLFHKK

The target is the same in assay [3]. Put plainly: qHTS assay to identify small molecule antagonists of the progesterone receptor (PR) signaling pathway (AID 1346795; active = well fitted inhibition curve with a large enough effect in the signal ratio in the repeat runs, not every such curve was filed as active; the % refers to the signal ratio; note: potency is the fitted concentration of half-maximal effect). The gist of the method:
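After 6 hr plating at 37C in 2% stripped-serum medium, PR-UAS-bla HEK293T cells got compounds, then 1 nM R5020. Sixteen hours later, LiveBLAzer substrate was applied for 2 hr at room temperature and fluorescence was recorded.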

Assay [4] can be described thus: qHTS assay to identify small molecule antagonists of the progesterone receptor (PR) signaling pathway - cell viability counter screen (AID 1346798). Note: series mostly up to about 92 µM; nearly all actives have a fitted effect of over 50% in size. The gist of the method: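 Viability was determined by ATP-based luminescence (CellTiter-Glo) in PR-UAS-bla HEK293T cells cultured in 2% charcoal-stripped serum and incubated 16 hr with compounds under R5020 stimulation.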

Assay [5] can be described thus: qHTS assay to identify small molecule agonists of the progesterone receptor (PR) signaling pathway - cell viability counter screen (AID 1346799; calls by dose curve; note: nearly all actives have a fitted effect of over 45% in size). The gist of the method:
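Viability was scored by ATP luminescence (CellTiter-Glo, 30 min, room temperature) in the same wells used for the reporter readout, after 16 hr compound exposure of PR-UAS-bla HEK293T cells.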

Assay [6] in a line: qHTS assay to identify small molecule antagonists of the TGF-beta/Smad signaling pathway - cell viability counter screen (AID 1346824). Note: nearly all actives have a fitted effect of over 50% in size. In outline:
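SBE-bla HEK 293T cells, incubated overnight, then compound plus 0.25 ng/mL TGF-beta1 (stock added) for 5 hr at 37 C. Viability was read in the same wells by CellTiter-Glo luminescence after 30 min at room temperature.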

The nature of assay [7]: qHTS assay to identify small molecule agonists of the TGF-beta/Smad signaling pathway - cell viability counter screen (AID 1346829). Note: top concentration of the series differs between compounds; nearly all actives have a fitted effect of over 45% in size. The gist of the method:
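In parallel with the Smad reporter read, viability of HEK 293T cells stably carrying SBE-bla is quantified by ATP luminescence following 5 hr compound treatment.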

Assay [8] can be described thus: qHTS assay to identify small molecule agonists of the TGF-beta/Smad signaling pathway (AID 1346859; active = well fitted activation curve with a large enough effect in the signal ratio in the repeat runs, not every such curve was filed as active; the % refers to the signal ratio; note: series mostly up to about 77 µM). The gist of the method:
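Dual-wavelength fluorescence (460/530 nm emission) quantified beta-lactamase expression under the Smad binding element in HEK 293T cells following 5 hr compound treatment at 37 C.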

The target of assay [9] is Thyrotropin-releasing hormone receptor (Homo sapiens) (UniProt P34981). As to the kind of experiment: qHTS assay to identify small molecule agonists of the thyrotropin-releasing hormone receptor (TRHR) signaling pathway (AID 1346891; calls by dose curve;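 note: HEK293 cells expressing TRHR with calcium dye readout; series mostly up to about 58 µM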). In outline: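 Kinetic fluorescence (3 min, 1 s intervals) reported intracellular calcium after compound transfer onto TRHR-Hek293 cells pre-loaded with dye for 2 h at 37 °C.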
Thyrotropin-releasing hormone receptor (Homo sapiens), sequence (P34981 whole entry, looked up): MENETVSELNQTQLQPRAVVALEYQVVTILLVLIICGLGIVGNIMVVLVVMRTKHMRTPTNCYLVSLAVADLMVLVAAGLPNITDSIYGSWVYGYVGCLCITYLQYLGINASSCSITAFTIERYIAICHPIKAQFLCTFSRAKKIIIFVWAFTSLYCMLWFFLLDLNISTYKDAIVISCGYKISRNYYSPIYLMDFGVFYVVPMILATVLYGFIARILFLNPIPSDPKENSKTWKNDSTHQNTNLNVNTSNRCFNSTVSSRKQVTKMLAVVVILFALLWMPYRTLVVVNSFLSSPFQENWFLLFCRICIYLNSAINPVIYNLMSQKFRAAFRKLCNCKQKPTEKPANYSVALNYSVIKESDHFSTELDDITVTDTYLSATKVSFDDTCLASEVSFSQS

A short description of assay [10]: Human pregnane X receptor (PXR) small molecule agonists, qHTS cell viability counter screen (AID 1346977). Note: nearly all actives have a fitted effect of over 50% in size. Note: potency is the fitted concentration of half-maximal effect. The gist of the method:
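HepG2 cells stably carrying the PXR-Luc reporter are cultured with 5% charcoal-stripped FBS and treated with compounds for 24hr. CellTiter-Fluor is added at 23hr and fluorescence is read after 1hr.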

Assay [11] in a line: Caspase-3/7 induction in HepG2 cells by small molecules, qHTS assay (AID 1346978). Note: nearly all actives have a fitted effect of over 15% in size. The gist of the method:
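Wild-type HepG2 cells, 2,000/well, settled 5 hr at 37 C and 5% CO2, then compound-treated for 17 hr; caspase-3/7 activity read by luminescent Caspase-Glo 3/7 after 30 min at room temperature.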

The nature of assay [12]: Caspase-3/7 induction in CHO-K1 cells by small molecules, qHTS cell viability counter screen (AID 1346979). Note: nearly all actives have a fitted effect of over 35% in size. The gist of the method:
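Seeding: 1,500 CHO-K1 cells/well. Rest: 5hr, 37C. Treatment: compounds in DMSO, 16hr. Read: CellTiter-Fluor, 1hr, fluorescence.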

Assay [13] is described as follows: Caspase-3/7 induction in CHO-K1 cells by small molecules, qHTS assay (AID 1346980). Note: nearly all actives have a fitted effect of over 15% in size. The gist of the method:
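Wild-type CHO-K1 cells exposed to compounds for 17hr at 37 C, 5% CO2. Caspase-3/7 activity then measured by Caspase-Glo 3/7 luminescence after 30min at room temperature.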

Assay [14] is described as follows: Caspase-3/7 induction in HepG2 cells by small molecules, qHTS cell viability counter screen (AID 1346981). Note: series mostly up to about 92 µM; nearly all actives have a fitted effect of over 30% in size. In outline:
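CellTiter-Fluor fluorescence measured viability in the same wells used for Caspase-Glo 3/7. HepG2 (wild type) at 2,000 cells/well were pre-incubated 5 hr, dosed, and given reagent at 16 hr, with 1 hr further at 37C.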

Assay [15] concerns the target Nuclear receptor subfamily 1 group I member 2 (Homo sapiens) (UniProt O75469). As to the kind of experiment: Human pregnane X receptor (PXR) small molecule agonists, qHTS assay (AID 1346982). Note: nearly all actives have a fitted effect of over 35% in size. Note: potency is the fitted concentration of half-maximal effect. In outline:
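Agonist mode: luminescence from ONE-Glo after 24 h compound exposure at 37C in HepG2 cells carrying hPXR-responsive CYP3A4 luciferase, plated in charcoal-stripped serum medium 5 h beforehand.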

In assay [16] the target is Acetylcholinesterase (Homo sapiens) (UniProt P22303). As to the kind of experiment: Acetylcholinesterase (AChE) small molecule antagonists: colormetric cell-based qHTS assay (AID 1347395; calls by dose curve; note: nearly all actives have a fitted effect of over 30% in size; note: potency is the fitted concentration of half-maximal effect). In outline: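 Quantitative HTS in attached SH-SY5Y cells: 30 min compound exposure, then 90 min with acetylthiocholine and DTNB at 37 C; colour from thiocholine reports AChE activity.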
Acetylcholinesterase (Homo sapiens), sequence (P22303 whole entry, looked up): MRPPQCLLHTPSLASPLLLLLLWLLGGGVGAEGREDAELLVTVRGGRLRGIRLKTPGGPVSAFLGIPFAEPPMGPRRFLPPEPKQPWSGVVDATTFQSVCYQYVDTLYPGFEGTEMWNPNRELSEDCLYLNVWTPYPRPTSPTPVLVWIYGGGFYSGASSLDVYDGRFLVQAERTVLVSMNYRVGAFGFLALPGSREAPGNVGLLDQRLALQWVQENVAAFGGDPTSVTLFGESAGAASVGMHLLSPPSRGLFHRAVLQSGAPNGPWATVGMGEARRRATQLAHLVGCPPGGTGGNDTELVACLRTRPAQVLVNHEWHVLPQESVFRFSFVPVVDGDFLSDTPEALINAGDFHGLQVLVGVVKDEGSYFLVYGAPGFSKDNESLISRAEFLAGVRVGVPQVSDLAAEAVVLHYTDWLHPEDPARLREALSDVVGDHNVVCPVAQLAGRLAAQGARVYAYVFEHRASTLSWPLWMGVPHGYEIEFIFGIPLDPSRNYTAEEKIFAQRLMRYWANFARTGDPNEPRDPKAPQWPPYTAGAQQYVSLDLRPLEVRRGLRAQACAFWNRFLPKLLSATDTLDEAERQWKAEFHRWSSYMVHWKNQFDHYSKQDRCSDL

The target in assay [17] is Thyrotropin-releasing hormone receptor (Homo sapiens) (UniProt P34981). As to the kind of experiment: qHTS assay to identify small molecule antagonists of the thyrotropin-releasing hormone receptor (TRHR) signaling pathway (AID 1346877; active = well fitted inhibition curve with a large enough effect in the repeat runs, not every such curve was filed as active; note: series mostly up to about 51 µM). The gist of the method: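 Antagonist mode: after a 5 min room-temperature compound exposure, cells were stimulated with 1 nM (final) TRH. Dye-loaded TRHR-HEK293 cells were used, and calcium-dependent fluorescence was followed for 3 min, with 15-point titrations run in triplicate.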

Inconclusive results are not listed. Calls of active or inactive are those of the source. Unless noted, calls come from the whole dose curve; as a rule, active = well fitted curve in the direction sought with a large enough effect in the repeat runs; inconclusive = weak or mixed curves; inactive = no such curve, though single readings can be large; an effect the other way counts as inactive or inconclusive.

Nuclear receptor subfamily 1 group I member 2 (Homo sapiens), sequence (O75469 whole entry, looked up): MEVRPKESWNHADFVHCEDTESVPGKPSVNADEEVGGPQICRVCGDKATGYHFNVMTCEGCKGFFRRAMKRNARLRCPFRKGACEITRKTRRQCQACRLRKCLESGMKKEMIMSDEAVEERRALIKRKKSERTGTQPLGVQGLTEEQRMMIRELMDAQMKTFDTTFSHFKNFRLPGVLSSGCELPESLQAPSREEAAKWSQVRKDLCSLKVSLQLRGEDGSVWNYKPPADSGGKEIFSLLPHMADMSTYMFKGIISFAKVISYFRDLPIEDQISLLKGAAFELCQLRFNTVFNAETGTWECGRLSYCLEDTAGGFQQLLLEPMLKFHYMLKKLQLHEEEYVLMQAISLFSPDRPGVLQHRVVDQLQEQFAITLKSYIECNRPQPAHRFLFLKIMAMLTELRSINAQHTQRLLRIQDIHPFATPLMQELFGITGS

Regarding `ClC(Cl)C(Cl)(Cl)Cl`, the Potency result in [1], in assay [2], in [3], in [4], in assay [5] and in assay [6] was “inactive” throughout. For the same molecule, the Potency entry in assay [7], in assay [9], in assay [10], in [11], in assay [12] and in assay [13] was “inactive” each time. For the same molecule, the Potency entry in [14], in [15] and in assay [16] was “inactive” in each case. The molecule was classed as inactive in [8].

Consider `c1cc[n+]2c(c1)-c1cccc[n+]1CC2`, for which the figures for the Potency in [1] and in assay [10] were 29.8 µM (active) and 13.3 µM (active), respectively. For the same molecule, the Potency result in assay [2], in assay [3], in assay [4], in assay [5], in [6] and in assay [7] was “inactive” in each case. The Potency result in assay [9], in [11], in [12], in assay [13], in assay [14] and in assay [15] was “inactive” each time. For the same molecule, the Potency result in assay [16] was “inactive”. Also, the molecule was called inactive in assay [8].

With `O=S(=O)(O)F`, the Potency entry in assay [1], in assay [2], in [3], in assay [4], in assay [5] and in assay [6] was “inactive” each time. The Potency entry in [7], in [17], in assay [9], in assay [10], in assay [11] and in [12] was “inactive” each time. The Potency entry in assay [13] and in assay [16] was “inactive” in each case. For the same molecule, the call in [8] was inactive. The Potency in assay [15] is 53.8 µM (active).

Turning to `CC1CCCC1`, the Potency entry in [1], in [3], in assay [4], in [5], in [6] and in assay [7] was “inactive” each time. Further, the Potency result in assay [9], in assay [10], in [11], in assay [13], in [14] and in assay [15] was “inactive” each time. For the same molecule, the Potency result in assay [16] is “inactive”. Moreover, the Potency in assay [2] is 53.6 µM (active).

As to `CNC(=O)/C=C(\C)OP(=O)(OC)OC`, the Potency entry in assay [1], in assay [2], in assay [3], in assay [4], in [5] and in assay [6] was “inactive” each time. Besides, the Potency entry in assay [7], in [9], in [10], in assay [11], in assay [13] and in assay [14] was “inactive” in each case. In assay [15], the Potency entry was “inactive”. Besides, in [8], the outcome was inactive. Also, the Potency in [16] was 39.9 µM (active).

Take `[Cl-].[Cl-].[Sn+2]`: the Potency entry in assay [1], in assay [2], in assay [3], in assay [4], in assay [5] and in [6] was “inactive” each time. Further, the Potency entry in [7], in [10], in [11], in assay [12], in [13] and in assay [14] was “inactive” throughout. Further, the molecule was classed as inactive in assay [8].

Turning to `Clc1cc(Cl)c(-c2cc(Cl)c(Cl)cc2Cl)cc1Cl`, the Potency result in assay [1], in assay [2], in assay [4], in [5], in [6] and in assay [7] was “inactive” in each case. Further, the Potency result in [17], in assay [9], in assay [10], in assay [11], in assay [12] and in assay [13] was “inactive” in each case. For the same molecule, the Potency entry in [14], in assay [15] and in [16] was “inactive” each time. Besides, the Potency in assay [3] was 10.2 µM (active). Moreover, the call in [8] was inactive.

Source of the values: PubChem BioAssay (Tox21).
